Molecules are shown by their SMILES. Screen size: about 350,000 compounds; about 6,000 (1.7%) were called active. Roughly 5% stayed inconclusive and do not appear here. For the sample, actives were picked, then their nearest neighbours and some compounds at random. A number with no mark means an inactive call. Cut-off read from the data, not from the text of the source: active = CPE inhibition above about 20% (passing the limit was not always enough); inconclusive = no clear call, values can overlap the other calls; tested in BHK-21 cells.

The values below come from PubChem BioAssay AID651640 (Broad Institute, 2012).

The experiment is described as follows: protection of cells from dengue 2 killing – plate reader, single concentration, primary screen (AID 651640).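 Note: 0% = median of neutral control wells and 100% = median of positive control wells.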 The note with it: DENV2-infected cells, cytopathic effect rescue, at 9.99 µM, hits give high values. (In general: Protection from cytopathic effect is a common read-out in antiviral testing.)
For `COc1ccc(NC(=O)Nc2ccc3c(c2)CC(=O)N([C@@H](C)CO)C[C@@H](C)[C@@H](CN(C)Cc2ccc(C(F)(F)F)cc2)O3)cc1`, the CPE inhibition is -24.3%.
Under `COc1ccc(S(=O)(=O)N2C[C@H]3CON(C)[C@H]3C[C@H]2c2cccc(Br)c2)cc1` stands -6.66%; under `O=C(NC[C@H]1CC[C@@H]2[C@@H](CN2S(=O)(=O)c2ccccc2F)O1)C1CCCCC1`, -10.6%; under `COc1ccccc1NC(=O)N1CC(=O)N2[C@H](CO)[C@H](c3ccc(C#Cc4ccccc4)cc3)[C@H]2C1`, 8.69%.
With `CC(C)(C)[S@](=O)N1Cc2cc(C(=O)N3CCCCC3)nc(-c3cccc(Br)c3)c2[C@@H]1CCO`, the CPE inhibition is 41.3% (active).
On to `CCc1cnc(N2[C@H](C#N)[C@H](c3ccccc3-c3ccccc3C)[C@H]2CO)s1`, for which the CPE inhibition was 6.09%.
Under `C[C@H]1CN([C@@H](C)CO)C(=O)c2ccccc2-c2ccccc2CO[C@H]1CN(C)S(=O)(=O)c1cccc(C#N)c1` stands 99.5% (active); under `CNC[C@@H]1Oc2c(NC(=O)Nc3ccc(F)cc3)cccc2C(=O)N([C@@H](C)CO)C[C@@H]1C`, 0.246%.
With `NC1=NC[C@@H](Cc2ccc(O)cc2)N1CC1CCCCC1` the figure was 2.56%.
With `CNC(=O)C[C@H]1CC[C@H]2[C@@H](COc3ccc(NS(=O)(=O)c4ccc(F)cc4)cc3C(=O)N2C)O1` the figure was -4.93%; with `O=C(C[C@@H]1C[C@H]2c3cc(NC(=O)NC4CCCCC4)ccc3O[C@H]2[C@H](CO)O1)NCc1ccncc1`, -3.13%; with `O=S(=O)(c1ccc(F)cc1)N1CCCCN2[C@H](CO)[C@@H](c3ccc(C#CC4CCCC4)cc3)[C@H]2C1`, -3.13%.
Regarding `C[C@H]1CN([C@@H](C)CO)C(=O)c2cc(Br)cnc2O[C@H]1CN(C)CC1CCCC1`, the CPE inhibition is 7.93%.
With `COC(=O)CCCCCN1C(=O)NC(c2ccc(-c3ccccc3)cc2)C(C(=O)OCc2ccccc2)=C1C` (stereo not given) the figure was -1.13%; with `Cc1cccc(Oc2c([N+](=O)[O-])c(=O)n(C)c3ccccc23)c1`, -2.07%; with `C[C@H](CO)N1C[C@H](C)[C@@H](CN(C)Cc2ccc(C(=O)O)cc2)OCCCC[C@H](C)Oc2ccc(NC(=O)c3ccccc3)cc2C1=O`, -2.18%.
With `CO[C@H]1CN(C)C(=O)c2ccc(NS(=O)(=O)c3cn(C)cn3)cc2OC[C@H](C)N(C)C[C@H]1C` the figure was -10.1%.
Under `Cc1noc(C)c1NC(=O)N(C)C[C@H]1Oc2ccc(NS(=O)(=O)c3ccc(Cl)cc3)cc2CC(=O)N([C@H](C)CO)C[C@@H]1C` stands -8.56%; under `O=C(C[C@H]1C[C@@H]2c3cc(NC(=O)c4ccc5c(c4)OCO5)ccc3O[C@@H]2[C@@H](CO)O1)NCCN1CCCCC1`, -1.97%; under `COc1ccc2c3c([nH]c2c1)[C@H](CO)N(C(=O)Nc1ccc(F)cc1)CC31CCN(C(=O)Nc2c(C)noc2C)CC1`, -3.75%.
For the compound `O=S(=O)(N[C@@H]1CC[C@@H](CCn2cc(-c3ccccn3)nn2)O[C@@H]1CO)c1cccc(Cl)c1`, the CPE inhibition is 14.3%.
Under `CCC(=O)N(C)C[C@@H]1Oc2cc(C#CCOC)ccc2S(=O)(=O)N([C@H](C)CO)C[C@H]1C` stands -10.5%; under `Cc1cnc(CN(C)C(=O)CC2C(=O)NCCN2Cc2cccc(F)c2F)[nH]1` (stereo not given), 20.8% (active); under `Cc1ccc(C)c(CN2CCC(CNC(=O)C3CCCN(c4ncnc5c4nc4n5CCCCC4)C3)CC2)c1` (stereo not given), 3.53%.
Under `CCCC#Cc1ccc([C@@H]2[C@@H](C#N)N(C(=O)C3CCCC3)[C@@H]2CO)cc1` stands -5.75%.
With `C[C@@H](O)C#Cc1ccc([C@@H]2[C@@H](CO)N3CCCCN(C(=O)c4ccc(F)cc4)C[C@@H]23)cc1` the figure was 2.55%; with `C[C@@H]1CN([C@H](C)CO)C(=O)Cc2cc(NC(=O)Nc3cccc4ccccc34)ccc2O[C@@H]1CN(C)Cc1ccc(C(F)(F)F)cc1`, 20.3% (active).
For `CCC(CO)Oc1cc(NCc2ccccc2)c2ncn(C3CCCC3)c2c1` (stereo not given), the CPE inhibition is 64.4% (active).
Under `CO[C@@H]1CN(C)C(=O)c2cc(NC(C)=O)ccc2OC[C@@H](C)N(C(=O)NC2CCCCC2)C[C@H]1C` stands -11%; under `CC(=O)N(C)C[C@@H]1Oc2ncc(C#CCc3ccccc3)cc2C(=O)N([C@H](C)CO)C[C@H]1C`, 13.5%.
Under `CN1C(=O)c2cc(NC(=O)Nc3ccccc3Cl)ccc2OC[C@H]2O[C@H](CC(=O)NCCCN3CCOCC3)CC[C@H]21` stands -4.69%; under `O=C(Cc1ccccn1)N[C@@H]1CC[C@H](CCn2cc(-c3ccc(F)cc3)nn2)O[C@@H]1CO`, -1.64%.
With `COc1cccc(-c2ccc3c(c2)O[C@H](CN(C)C(=O)C2CCOCC2)[C@H](C)CN([C@H](C)CO)S3(=O)=O)c1` the figure was -2.8%.
As for `C[C@H]1CN([C@@H](C)CO)S(=O)(=O)c2ccc(C#Cc3ccncc3)cc2O[C@@H]1CN(C)C(=O)Nc1ccc2c(c1)OCO2`, the CPE inhibition is 13.3%.
With `CCCN(C)C[C@@H]1Oc2ncc(-c3ccccc3F)cc2C(=O)N([C@@H](C)CO)C[C@@H]1C` the figure was 38.8% (active); with `C[C@@H]1CN([C@H](C)CO)S(=O)(=O)c2ccc(C#CCC3CCCC3)cc2O[C@H]1CN(C)C(=O)CC1CC1`, 9.35%; with `Cc1cccn2c(CNCC(C)Oc3cccnc3)c(C(=O)N3CCOCC3)nc12` (stereo not given), 5.69%.
With `O=C(C[C@@H]1C=C[C@@H](NC(=O)c2ccccc2)[C@H](CO)O1)NCCc1ccncc1` the figure was -5.54%.
Under `O=S1(=O)CCOC[C@H](CC2CCCCC2)N1Cc1ccc(F)cc1` stands 3.12%; under `COc1ccc(C#Cc2ccc3c(c2)[C@H]2[C@H](CCN2Cc2nccs2)[C@@H](CO)N3)cc1`, 27.7% (active).
As for `O=C(C[C@H]1CC[C@H]2[C@@H](COC[C@H](O)CN2C(=O)Nc2ccc(Cl)cc2)O1)NCC1CC1`, the CPE inhibition was 85.5% (active).
With `CCC(=O)Nc1ccc2c(c1)nc(CCN1CCN(c3ccccn3)CC1)n2C` the figure was 0.997%.
Under `CC(C)NC(=O)Nc1cccc2c1O[C@H](CN(C)Cc1ccccc1)[C@H](C)CN([C@H](C)CO)C2=O` stands 1.48%; under `CCCN1C[C@H](C)[C@H](OC)CN(C)C(=O)c2cc(NC(=O)C3CCOCC3)ccc2OC[C@@H]1C`, -12%; under `C[C@H]1CCCCO[C@@H](CN(C)Cc2ccc(C(F)(F)F)cc2)[C@@H](C)CN([C@@H](C)CO)C(=O)c2cc(NC(=O)Nc3ccccc3)ccc2O1`, -2.84%.
`O=C([C@@H]1[C@@H](CO)[C@@H]2Cn3c(ccc(C4=CCCCC4)c3=O)[C@H]1N2Cc1nccs1)N1CCCCC1`: the CPE inhibition is -3.86%.
With `C[C@H]1CN([C@@H](C)CO)S(=O)(=O)c2ccc(-c3cncnc3)cc2O[C@H]1CN(C)Cc1ccncc1` the figure was 35.7% (active); with `O=C(c1ccncc1)N1CC(=O)N2[C@H](CO)[C@@H](c3ccc(-c4cccnc4)cc3)[C@H]2C1`, -6.23%.
Under `COCC(=O)N(C)C[C@@H]1Oc2cc(C#Cc3cccnc3)ccc2S(=O)(=O)N([C@H](C)CO)C[C@H]1C` stands 0.786%; under `COc1ccc(NC(=O)Nc2ccc3c(c2)C(=O)N([C@@H](C)CO)C[C@H](C)[C@H](CN(C)S(=O)(=O)c2ccccc2)OCCCC[C@@H](C)O3)cc1`, 0.841%; under `O=C(C[C@@H]1CC[C@@H]2[C@H](COC[C@H](O)CN2C(=O)c2cccnc2)O1)NC1Cc2ccccc2C1`, -4.15%.
With `CO[C@H]1CN(C)C(=O)c2ccc(NC(=O)C3CC3)cc2OC[C@H](C)N(Cc2ccncc2)C[C@@H]1C` the figure was -0.282%; with `COc1ccc(CN(C)C[C@H]2OCCCC[C@H](C)Oc3ccc(NC(=O)c4ccccc4)cc3C(=O)N([C@@H](C)CO)C[C@@H]2C)cc1`, 10.3%; with `CCOC(=O)[C@]12CCC=C1N(Cc1ccccc1)C(=O)[C@H](CC(=O)N1CCCC1)C2`, 29.8% (active).
As for `COc1ccc(NC(=O)N(C)C[C@H]2Oc3c(NC(=O)Nc4cccc5ccccc45)cccc3C(=O)N([C@@H](C)CO)C[C@H]2C)cc1`, the CPE inhibition is 18.2%.
Under `C[C@@H]1CN([C@H](C)CO)C(=O)c2cc(NC(=O)CCN3CCOCC3)ccc2O[C@H]1CN(C)Cc1ccc(Oc2ccccc2)cc1` stands 25.3% (active); under `O=C(Nc1ccccc1)N1C[C@H]2[C@@H](c3ccccc31)[C@@H](CO)N2Cc1cocn1`, -3.04%.
With `COc1cccc(-c2ccc([C@H]3[C@H](CO)N4CCCCN(S(=O)(=O)c5cccs5)C[C@@H]34)cc2)c1` the figure was -2.61%; with `CCCN1C[C@@H](C)[C@@H](OC)CN(C)C(=O)c2ccc(NC(=O)CC(F)(F)F)cc2OC[C@H]1C`, 1.09%; with `COc1ccc(S(=O)(=O)N[C@@H]2CC[C@H](CC(=O)N3CCc4ccccc4C3)O[C@H]2CO)cc1`, 2.67%.
Under `C/C=C/c1ccc([C@@H]2[C@H](CO)N(CC3CCOCC3)C23CN(S(=O)(=O)CC)C3)cc1` stands 73.3% (active); under `C[C@@H]1CN([C@H](C)CO)S(=O)(=O)c2ccc(C#CCC3CCCC3)cc2O[C@H]1CN(C)Cc1ccc(C(=O)O)cc1`, 41.8% (active).
Consider `C[C@@H]1CN([C@H](C)CO)C(=O)c2cc(-c3ccccc3F)cnc2O[C@H]1CN(C)C(=O)CN(C)C`, for which the CPE inhibition was -0.853%.
Under `COc1ccc(/C=C/C(=O)OCC(=O)NCc2cccs2)cc1OC` stands -0.984%; under `COCC(=O)N(C)C[C@H]1Oc2cc(C#CC(C)C)ccc2S(=O)(=O)N([C@H](C)CO)C[C@@H]1C`, -1.85%.
